In the library only some 7.4% were active in any assay of this set; here they are far more common.
3T3 cytotox = Cytotoxic Profiling in NIH 3T3 Cell Line of Diverse Libraries Using Quantitative High-Throughput Screening; NIH 3T3 viability, CellTiter-Glo ATP luminescence, 48-72 h; Potency, µM (top dose mostly 96.7 µM), inactives show at the top dose activity change, negative = cytotoxicity, usual class: inhibitors; 94,000 compounds, 4.3% hits; note: nearly all actives have a fitted effect of over 55% in size
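ATP-dependent luminescence (CellTiter-Glo) served as the viability signal for NIH 3T3 cells treated with compound for 48 or 72 hr at 37 °C.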
Luciferase inh = Firefly luciferase inhibition profiling of diverse chemical library using quantitative high-throughput screening. Potency, µM (series often up to 115 µM), hits mostly inhibitors. 76,000 compounds, 2.5% hits. Luciferin 4-monooxygenase (Photinus pyralis), P08659. purified P. pyralis luciferase, luminescence, biochemical; note: nearly all actives have a fitted effect of over 65% in size
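Luminescence read by CCD imager after adding enzyme (10nM final) to wells holding compound, titrated in qHTS. Substrates 10uM each D-luciferin and ATP; buffer 50mM Tris acetate pH 7.5, 10mM Mg acetate, Tween-20, BSA.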
hNpr1 antagonist = Natriuretic polypeptide receptor (hNpr1) antagonism - Primary qHTS. Atrial natriuretic peptide receptor 1 (Homo sapiens), P16066. HEK293 hNpr1 GloSensor cGMP, ANP-stimulated luminescence. Potency, µM (top dose mostly 46.3 µM), inactives show at the top dose activity change, negative = inhibition, actives largely listed as inhibitors. 76,000 compounds, 1.6% hits. AID 1347048, 2019; calls by dose curve; note: nearly all actives have a fitted effect of over 60% in size
Target sequence (P16066 whole entry, looked up): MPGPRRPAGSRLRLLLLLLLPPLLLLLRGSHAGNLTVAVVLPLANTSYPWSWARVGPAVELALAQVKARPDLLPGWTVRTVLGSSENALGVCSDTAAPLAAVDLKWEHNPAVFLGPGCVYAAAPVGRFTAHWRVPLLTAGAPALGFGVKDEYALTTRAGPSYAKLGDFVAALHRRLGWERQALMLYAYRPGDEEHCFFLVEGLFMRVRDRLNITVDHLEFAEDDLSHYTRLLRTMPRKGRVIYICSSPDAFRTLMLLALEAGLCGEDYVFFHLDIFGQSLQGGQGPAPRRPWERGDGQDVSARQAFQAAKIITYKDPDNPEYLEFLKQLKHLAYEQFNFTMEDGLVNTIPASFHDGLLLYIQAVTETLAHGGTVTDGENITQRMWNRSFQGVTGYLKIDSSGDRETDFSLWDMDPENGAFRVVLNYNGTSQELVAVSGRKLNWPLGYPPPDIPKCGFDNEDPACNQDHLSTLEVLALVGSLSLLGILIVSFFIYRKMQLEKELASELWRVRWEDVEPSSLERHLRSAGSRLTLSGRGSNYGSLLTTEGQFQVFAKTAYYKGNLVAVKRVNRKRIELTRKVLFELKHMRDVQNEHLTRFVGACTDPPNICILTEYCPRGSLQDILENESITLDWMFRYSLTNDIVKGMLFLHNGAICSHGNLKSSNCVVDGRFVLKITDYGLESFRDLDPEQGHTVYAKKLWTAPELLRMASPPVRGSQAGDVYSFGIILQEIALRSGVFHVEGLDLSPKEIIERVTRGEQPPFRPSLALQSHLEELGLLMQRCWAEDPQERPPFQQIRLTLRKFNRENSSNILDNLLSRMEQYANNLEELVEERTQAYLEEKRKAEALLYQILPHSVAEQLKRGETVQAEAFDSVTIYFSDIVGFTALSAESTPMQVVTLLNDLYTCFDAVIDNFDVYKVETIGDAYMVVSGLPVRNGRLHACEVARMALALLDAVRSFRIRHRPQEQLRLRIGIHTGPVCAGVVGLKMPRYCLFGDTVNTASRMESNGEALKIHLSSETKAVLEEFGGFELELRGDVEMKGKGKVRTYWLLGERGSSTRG
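HEK293 cells stably expressing human Npr1 and cGMP GloSensor pGS-40F, loaded 2 h with 2% GloSensor reagent, given compound 30 min at room temperature. Luminescence read before and 20 min after 0.1 nM hNppA.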
SNCA expr inh = Primary qHTS assay for inhibitors of alpha-synuclein gene (SNCA) expression | AID 1671194, 2021 | Potency, µM (top dose mostly 57.2 µM), without a hit: at the highest dose activity change, negative = inhibition, hits mostly inhibitors | 140,000 compounds, 0.17% hits | HEK-293 SNCA-luciferase knock-in, luminescence, 24 h;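 note: plate controls were DMSO cells for no effect and cell-free wells for full effect; nearly all actives have a fitted effect of over 45% in size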
HEK cytotox = Cytotoxic Profiling in HEK 293 Cell Line of Diverse Libraries Using Quantitative High-Throughput Screening. Potency, µM (titrated, usually from 115 µM), for inactives: top-dose activity change, negative = cytotoxicity, actives largely listed as inhibitors. AID 1345083, 2018. 94,000 compounds, 6.6% hits. HEK 293 viability, ATP luminescence (CellTiter-Glo), 48-72 h; note: nearly all actives have a fitted effect of over 60% in size
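HEK 293 seeded at 250 cells/well receive compound via pintool. After 48 or 72 hr at 37 degree Celsius, 5% CO2 and 95% humidity, CellTiter-Glo is dispensed and luminescence read following 10 min at room temperature.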
HEK293 viab = GF-AFC viability counterscreen for inhibitors of alpha-synuclein gene (SNCA) expression; 150,000 compounds, 0.12% hits; Potency, µM (titrated, usually from 57.1 µM), for inactives: at the highest dose activity change, negative = cytotoxicity, usual class: cytotoxic; HEK-293-SNCA-luc viability, GF-AFC fluorescence, 24 h;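 note: 0% = DMSO-treated cells and -100% = medium-only wells without cells; nearly all actives have a fitted effect of over 30% in size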
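HEK-293-SNCA-luc cells (1500/well) plated 24 h, then exposed 24 h to a dilution series; GF-AFC added 30 min at 37C, fluorescence 405/540 nm; normalised to medium-only and DMSO wells, Hill fit.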
Numbers without * were called inactive; i = inactive; ? = inconclusive; · = no result shown; [ ] = another dose, or the depositor's remark. Unless noted, calls come from the whole dose curve; as a rule, active = well fitted curve in the direction sought with a large enough effect; inconclusive = small, poorly fitted or top-dose-only effect, or another doubt; inactive = no such curve, though single readings can be large; an effect the other way counts as inactive or inconclusive. Unless noted, % is set by controls: 0 for no effect and ±100 for the full control effect; potency is the fitted concentration of half-maximal effect.

SMILES | 3T3 cytotox | Luciferase inh | hNpr1 antagonist | SNCA expr inh | HEK cytotox | HEK293 viab
C[S+](=O)([O-])c1ccc(-c2cc3c(cn2)CN(Cc2ccccc2)CCN3)cc1 | ? | ? | -3.4%[70.6 µM] | 67.2%[87.6 µM] | ? | -12.5%[87.6 µM]
Cc1ccsc1C(=O)Nc1ccc2c(N3CCCCC3)ncnc2c1 | 35.5µM* | ? | -5.9% | 2.2% | ? | ?
Cc1nn(-c2ccc(C(C)(C)C)cc2)c(C)c1[C@@H]1C=C[C@@H](NC(=O)c2ccc(N(C)C)cc2)C1 | ? | i | -13.2% | -8.0% | ? | -26.0%
O=C(NCc1ccccc1)c1ccccc1OC1CN(Cc2cccc(F)c2F)C1 | 20µM* | · | · | -26.8% | ? | ?
Cc1ccc(C(=O)N2CCC3(CC2)CC(Cc2ccccc2)CCO3)s1 (stereo not given) | ? | · | · | 0.6% | ? | 3.1%
CN(C)CCCOCC1(C)COc2ccc(C(=O)Nc3cccc(Cl)c3)cc2N1 (stereo not given) | ? | i | -6.9%[70.6 µM] | 63.8%[87.6 µM] | 35.5µM* | 1.8%[87.6 µM]
OC1CN(Cc2ccccc2)CCN(c2nc(-c3ccccc3)no2)C1 (stereo not given) | -9.9% | 39.8µM* | ? | 108.3% | ? | -6.2%
O=C(CCc1c[nH]c2ccccc12)N1CCC(N2C(=O)C(O)C23CCCCC3)CC1 (stereo not given) | -3.8% | i | 5.3% | 32.6% | -8.2% | 3.8%
COc1ccc(C(=O)NC2CCN(c3cc(-c4ccc(Cl)cc4)[nH]n3)C2)cc1OC (stereo not given) | ? | i | -14.9% | -14.3% | ? | -3.9%
COc1ccc(CN2Cc3[nH]nc(-c4cccc(OC)c4)c3CC2=O)cc1 | ? | i | -11.6%[70.6 µM] | 4.5%[87.6 µM] | -24.5%[172 µM] | -3.0%[87.6 µM]
COc1ccc(Nc2ccnc(N3CCC(NC(=O)c4ccc(F)cc4)CC3)n2)cc1 | ? | · | · | 7.6% | ? | -14.3%
Cc1ccc(C2Cn3nnc(C(=O)N4CCC(C(=O)NCc5cccc(F)c5)CC4)c3CO2)cc1 (stereo not given) | -15.6% | 35.5µM* | -2.0% | 4.4% | -1.8% | 0.5%
COc1ccc(-c2ccc3ncc(Nc4ccccc4C)n3n2)cn1 | 89.1µM* | i | -1.2%[70.6 µM] | -12.2%[87.6 µM] | ? | -17.3%[87.6 µM]
CCCNC(=O)C(NC(=O)CC(C)C)C1CCN(C(=O)c2ccc(Cl)cc2)CC1 (stereo not given) | -10.5% | i | -2.3% | 2.1% | i | -2.0%
CC1(C(=O)NC2CCOCC2)CCc2cnc(Nc3ccccc3)nc21 (stereo not given) | ? | i | -0.3%[70.6 µM] | ? | 100µM* | -18.6%[87.6 µM]
CN(Cc1cccc2ccccc12)C(=O)c1cc(CN2CCOCC2)on1 | 0.3% | i | -1.8% | -10.1% | 4.1% | 10.8%
CN1C(=O)CCC2(CNC(=O)NCCc3ccccc3)CCCC=C12 (stereo not given) | -1.5% | i | 0.4% | 38.3% | -1.0% | 1.7%
CC(C)(Oc1nn(Cc2cccc(Cl)c2)c2ccccc12)C(=O)NCc1ccncc1 | 31.6µM* | i | ? | ? | ? | ?
O=C(CC1CCCN(c2cnn(CC3CC3)c(=O)c2)C1)NCCc1c[nH]c2ccccc12 (stereo not given) | ? | i | -1.3% | 6.5% | 79.4µM* | -1.7%
NC(=O)Cc1c[nH]c2ncc(-c3ccc(Cl)cc3)cc12 | ? | 79.4µM* | -24.2%[70.6 µM] | 10.5%[87.6 µM] | ? | -3.0%[87.6 µM]
Cc1cc(C)n(CCC(=O)N2c3ccccc3CC2c2noc(C3CCOCC3)n2)n1 (stereo not given) | ? | 25.1µM* | -29.3% | 72.1% | ? | -7.5%
Cc1ccc(NC(=O)CN2C(=O)NC(c3ccccc3Cl)C3=C2COC3=O)cc1C (stereo not given) | ? | ? | -17.8% | -15.9% | ? | -0.3%
CC(C)c1ccc(CN2C[C@@H]3C(=O)N(CCCN4CCCC4=O)C(=O)[C@@H]3C2)cc1 | -17.0% | i | -15.7% | 6.6% | ? | -12.5%
CCc1ccc(CNC(=O)C2CCN(C(=O)c3nnn4c3COC(c3ccc(C)cc3)C4)CC2)cc1 (stereo not given) | -11.6% | 39.8µM* | -12.8% | 80.1% | -15.9% | -1.5%
O=C(Nc1ccc2ncnc(N3CCCCC3)c2c1)c1c(F)cccc1Cl | ? | i | -7.0% | 0.3% | 50.1µM* | ?
SMILES | 3T3 cytotox | Luciferase inh | hNpr1 antagonist | SNCA expr inh | HEK cytotox | HEK293 viab
O=C(CCc1cc(Cl)no1)N1CCc2c(nc3cc(-c4ccccc4)[nH]n3c2=O)C1 | -14.7% | ? | -10.4% | 9.6% | -1.6% | -3.8%
COc1cccc(Nc2ncc3c(n2)C(C)(C(=O)NCC2CC2)CC3)c1 (stereo not given) | ? | i | -23.7%[70.6 µM] | -22.3%[87.6 µM] | 50.1µM* | ?
CS(=O)(=O)c1cnc(NCCCn2cccn2)nc1C1CCCNC1 (stereo not given) | -0.6% | i | -0.5% | -20.6% | 1.6% | -2.1%
COc1ccccc1CN1CCN(C(=O)c2ccc3c(c2)C(O)CCCCCN3C)CC1 (stereo not given) | ? | i | -22.1% | 1.1% | 50.1µM* | 3.1%
C=CCNC(=O)[C@@H]1Cc2cn(CC#CC)c3cccc(c23)[C@H](CC(C)C)N1 | ? | i | -0.4%[70.6 µM] | -17.4%[87.6 µM] | ? | 1.4%[87.6 µM]
O=C1CCN(S(=O)(=O)c2ccccc2)CCCN(C2CCCCC2)CCN1 | -16.9% | i | 0.2% | 19.4% | 0.3% | 1.2%
CC(=O)Nc1ccc(C(=O)Nc2ccccc2N)cc1 | · | · | · | · | · | -2.5%[23.9 µM]
COc1ccc(Cn2c3c(c(=O)n2Cc2ccccc2)CCN(C(=O)c2nc4ccccc4[nH]2)C3)cc1 | 20µM* | i | -19.9% | -14.5% | ? | ?
COc1cccc(CN2C[C@@H](CO)[C@H](NC(=O)c3ccccc3)C2)c1 | ? | i | -9.6% | 5.9% | 35.5µM* | -12.8%
Cc1csc(NC(=O)c2nc3c(o2)CCN(CC2CCCC2)CC3)n1 | ? | 28.2µM* | -3.2%[70.6 µM] | 43.4%[87.6 µM] | ? | 2.2%[87.6 µM]
CCC1Oc2ccc(NC(=O)c3ccc4c(c3)OCO4)cc2CN(Cc2ccccc2)C1=O (stereo not given) | -26.5% | i | -2.3% | 6.8% | 89.1µM* | 0.0%
Cc1ccc(CNC(=O)C2CCN(C(=O)c3nnn4c3COC(c3ccc(C)cc3)C4)CC2)cc1 (stereo not given) | 2.3% | i | -1.0% | 4.8% | 1.0% | -3.3%
CC#CCn1cc2c3c(cccc31)[C@H](CC(C)C)N[C@H](C(=O)OC)C2 | ? | i | -10.5%[70.6 µM] | -7.5%[87.6 µM] | ? | 4.3%[87.6 µM]
CN1CCN(c2ccc3ncc(Nc4ccc(OC(F)(F)F)cc4)n3n2)CC1 | 35.5µM* | i | -20.1%[70.6 µM] | -28.7%[87.6 µM] | 50.1µM* | -1.8%[87.6 µM]
